# Screening results deposited in PubChem BioAssay by The Scripps Research Institute Molecular Screening Center.
# hgDAF12 agonist = H. glycines DAF-12 receptor agonists, primary screen, cell-based, luminescence, HEK293, GAL4 fusion, UAS-luciferase; Nuclear hormone receptor DAF-12 (Heterodera glycines), GAL4 fusion; HEK293 GAL4-hgDAF12 UAS-luciferase reporter, agonist luminescence; normalized to butyrate control; activation, % at 6.8 µM; 1.8% of 370,000 active;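 active = activation above a cutoff set at the mean of all screened compounds plus 3 SD, cut at about 10% in these data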;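 also: 0% = DMSO wells and 100% = sodium butyrate wells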
# SMARCA2 act = SMARCA2 (BRM) function activators, primary screen, cell-based, luminescence, high throughput; MG213 cells, MMTV-luciferase reporter, dexamethasone, overnight; activation, % at 9.1 µM; 1% of 370,000 active; AID 652017, 2013; in the data active = activation above about 7.8%;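 also: 0% = vehicle wells and 100% = reference activator wells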
# ssDAF12 agonist = S. stercoralis DAF-12 nuclear receptor activators, primary screen, cell-based, luminescence, HEK293, GRIP1 co-expression, lit1-tk-luc; HEK293 ssDAF-12/GRIP1 lit1-tk-luc reporter; % of 3 µM dafachronic acid response; 1% of 370,000 active; activation, % at 6.8 µM;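 active = activation above the mean over all tested compounds plus 3 SD, cut at about 0.9% in these data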;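 also: 0% = DMSO-only wells and 100% = 3 µM delta7-dafachronic acid wells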
# DAX1 inh-1 = DAX1 (NR0B1) inhibitors on StAR promoter, primary screen, cell-based, luminescence, SF-1 (NR5A1), full-length DAX-1; HEK293T StAR-luciferase reporter, SF-1/DAX-1 repression relief; inhibition, % at 6.8 µM; 1.1% of 370,000 active;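 active = inhibition above the mean over all tested compounds plus 3 SD, cut at about 3.6% in these data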;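 also: 0% = DAX-1 cells with DMSO and 100% = cells lacking DAX-1 with DMSO; higher inhibition means more luminescence from relief of DAX-1 repression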
# hcDAF12 agonist = H. contortus DAF-12 nuclear receptor activators, primary screen, cell-based, luminescence, HEK293, lit1-tk-luc reporter; HEK293 hcDAF-12 lit1-tk-luc reporter; 0% DMSO, 100% Δ7-dafachronic acid; activation, % at 6.8 µM; 1.4% of 370,000 active;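 active = activation above the mean of all tested compounds plus 3 SD, cut at about 5.5% in these data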;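 also: 100% = response to 3 µM Δ7-dafachronic acid high control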
# DAX1 inh-2 = DAX1 (NR0B1) inhibitors, primary screen, cell-based, HEK293, Gal4-DAX1, luciferase luminescence | 0.99% of 340,000 active | inhibition, % at 6.75 µM | HEK293 Gal4-DAX1 luciferase reporter | Nuclear receptor subfamily 0 group B member 1 (Homo sapiens), P51843;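 active = inhibition above the mean over all tested compounds plus 3 SD, cut at about 4.2% in these data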;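 also: 0% = DAX1-transfected cells with DMSO and 100% = empty-vector control cells with DMSO; inhibition shows as a rise in luminescence from relieved DAX1 repression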
# Target sequence (P51843 207-470 limits assumed): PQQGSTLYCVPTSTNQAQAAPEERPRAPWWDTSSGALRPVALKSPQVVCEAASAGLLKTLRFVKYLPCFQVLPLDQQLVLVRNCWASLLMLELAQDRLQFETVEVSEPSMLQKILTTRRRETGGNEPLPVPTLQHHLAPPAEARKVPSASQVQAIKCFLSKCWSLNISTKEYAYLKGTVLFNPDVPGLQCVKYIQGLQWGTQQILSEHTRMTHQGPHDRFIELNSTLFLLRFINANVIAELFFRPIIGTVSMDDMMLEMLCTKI
# DAX1 inh confirm = DAX1 (NR0B1) inhibitors relieving SF-1 repression, confirmation, cell-based, luminescence, HEK293T, full-length DAX-1, SF-1 activated StAR promoter. AID 652134, 2013. inhibition, % at 6.8 µM. 87% of 2,400 active. shares compounds with DAX1 inh-1. HEK293T StAR-promoter luciferase reporter, SF-1/DAX-1 repression;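 active = inhibition above the average of every tested compound plus 3 SD, cut at about 3.8% in these data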;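 also: 0% = DAX-1 cells with DMSO and 100% = no DAX-1 control cells with DMSO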
# SF1 mutant ctr = StAR reporter signal changes without DAX1, counter-screen for DAX1 inhibitor project, cell-based, luminescence, AF-2 mutant SF-1, transactivation; shares compounds with DAX1 inh-1; HEK293 StAR-luciferase, SF-1 AF2 mutant; inhibition, % at 6.8 µM; 78% of 2,400 active; AID 652136, 2013;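 active = inhibition above the mean of all tested compounds plus 3 SD, cut at about 3% in these data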;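 also: 0% = DAX-1 transfected cells with DMSO and 100% = cells without DAX-1 with DMSO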
# The depositor's hits bear a star; . = no result shown. Hits are enriched below; roughly 4.8% of the tested compounds scored in any of these assays.
SMILES,hgDAF12 agonist,SMARCA2 act,ssDAF12 agonist,DAX1 inh-1,hcDAF12 agonist,DAX1 inh-2,DAX1 inh confirm,SF1 mutant ctr
CC1CC(=O)N(CC(=O)Nc2ccc(F)cc2)c2ccccc2S1(=O)=O (stereo not drawn),-3,0,-1,-1,0,1,.,.
COc1ccc(O)c(C(=O)CC(=O)c2ccncc2)c1,12*,4,-1,4.7*,1,2,5.7*,3.6*
CCCN(CCC)c1ncnc2c1cnn2-c1ccc(OC)cc1,10,0,0,5.3*,5,1,14*,3.1*
CC(C)(C)NC(=O)C(Cc1ccccc1)NS(=O)(=O)c1ccc2c(c1)CCC(=O)N2 (stereo not drawn),0,-2,-1,0,0,0,.,.
O=[N+]([O-])c1ccc(S(=O)(=O)NN=Cc2ccc(Cl)c(Cl)c2)cc1,0,-2,-1,0,1,2,.,.
CC1=C(C(=O)Nc2ccc(CC(=O)NCc3ccc(OC(C)C)cc3)cc2)SCCO1,8,7,1.0*,15*,5.9*,0,23*,-3
CCC1(C(=O)NC(=Nc2ccccc2)Nc2ccccc2)CCOC1=O (stereo not drawn),-2,-5,-1,0,0,1,.,.
Nc1ccccc1C(O)(Cc1ccccc1)c1ccccc1 (stereo not drawn),-1,-2,-1,0,1,1,.,.
O=C1CCn2nc(-c3ccc(Cl)cc3)cc2N1,8,1,1.0*,5.3*,5,3,6.3*,4.3*
COc1cccc(OCc2nc3ccccc3[nH]2)c1,10,3,0,5.5*,3,2,6.3*,7.0*
CNS(=O)(=O)c1ccc(NC(=O)c2ccc(Cl)cc2Cl)cc1,1,-2,-1,-1,2,0,.,.
CC(=O)c1cc(F)ccc1OCC(=O)Nc1ccc2c(c1)OCO2,11*,3,1.0*,11*,4,1,12*,6.3*
COc1ccccc1N1CCN(C(=O)CN(C)S(=O)(=O)c2cc(C)ccc2OC)CC1,-2,-4,-1,-1,-2,-1,.,.
OC(c1ccc(F)c(F)c1)c1nc(-c2cccc(F)c2)cs1 (stereo not drawn),2,-1,-1,-2,0,.,.,.
Cc1ccc(C)c(NC(=O)c2ccc(S(=O)(=O)N(C)CC3CCCO3)cc2)c1 (stereo not drawn),1,-2,-1,-2,-1,0,.,.
CCCCNc1ccc2c(c1)C1CC2CCN1C(=O)OCc1ccccc1 (stereo not drawn),3,1,0,7.0*,4,2,8.3*,2
O=C(CSc1nc2[nH]c(=O)cc(O)c2s1)Nc1ccc(Br)cc1,0,4,-1,8.7*,0,1,0,0
